# Rows were chosen to be rich in hits. Some 8.5% of all compounds tested hit in one or more screens of this group.
# ALDH1A1 block: blocks purified human ALDH1A1 activity; Potency, µM (titrated, usually from 75.3 µM), for the others: at the highest dose activity, negative = inhibition, most hits filed as inhibitors; P00352; 220,000 compounds, 7.3% hits; AID 1030; Purified ALDH1A1, NADH fluorescence, propionaldehyde substrate; active = well fitted inhibition curve with a large enough effect, not every such curve was filed as active; inconclusive = small, poorly fitted or top-dose-only effect, or another doubt; inactive = no such curve, though single readings can be large or run the other way;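 also: potency is read from the fitted curve at half-maximal effect; plate controls were no enzyme wells and a reference inhibitor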
# Coupling enz: coupling enzyme interference in Giardia aldolase counter-screen; 290,000 compounds, 0.67% hits; coupling enzyme system counterscreen, AmpLite Red fluorescence; activity change, negative = inhibition, % at 58.2 µM, hits read low; in the data active = activity change below about -30%
#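 Counterscreen lacking aldolase: glyceraldehyde-3-phosphate coupling-enzyme reagent preincubated 10 min at RT with compound (at 57.5 uM final), then substrate/coupling system with AmpLite Red added; fluorescence read at 525/598 nm after 20 min RT.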
# KDM4E inh: blocks human JMJD2E demethylase activity; 230,000 compounds, 1.6% hits; Potency, µM (highest dose often 57.1 µM), without a hit: at the top dose activity change, negative = inhibition, most hits filed as inhibitors; B2RXH2; JMJD2E catalytic domain, FDH-coupled NADH fluorescence (FDH is formaldehyde dehydrogenase);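 also: potency is read from the fitted curve at half-maximal effect; 0% = wells with enzyme and -100% = buffer wells without enzyme; nearly all actives have a fitted effect of over 50% in size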
# Target sequence (B2RXH2 1-337 limits assumed): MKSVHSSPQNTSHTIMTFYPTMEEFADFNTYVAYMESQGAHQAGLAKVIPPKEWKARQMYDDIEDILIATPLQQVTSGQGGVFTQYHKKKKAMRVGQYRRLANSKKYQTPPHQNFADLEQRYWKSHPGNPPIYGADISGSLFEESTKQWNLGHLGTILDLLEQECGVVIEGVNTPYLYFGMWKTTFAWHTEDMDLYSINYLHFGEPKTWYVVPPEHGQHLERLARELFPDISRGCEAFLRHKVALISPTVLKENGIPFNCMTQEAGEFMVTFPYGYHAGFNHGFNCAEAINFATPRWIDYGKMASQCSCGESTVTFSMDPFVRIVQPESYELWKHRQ
# NPSR antagonist: neuropeptide S receptor (human) antagonism, cAMP; Q6W5P4; Potency, µM (titrated, usually from 38.3 µM), for the others: at the highest dose activity change, negative = inhibition, hits mostly inhibitors; 220,000 compounds, 1% hits; AID 1461; CHO-NPSR cells, cAMP TR-FRET, antagonist mode; also: potency is read from the fitted curve at half-maximal effect; nearly all actives have a fitted effect of over 50% in size
# Sfp PPTase inh: inhibitors of Bacillus subtilis Sfp phosphopantetheinyl transferase. Q9F4F7. Biochemical Sfp PPTase activity, qHTS. Potency, µM, for the others: largest response in the series, negative = inhibition, actives largely listed as inhibitors. 310,000 compounds, 3.5% hits. AID 1490;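 also: the enzyme is Sfp with the accession as filed and its product quenches rhodamine fluorescence; potency is read from the fitted curve at half-maximal effect; 0% = enzyme reaction without inhibitor and -100% = no enzyme wells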
#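 Buffer: 50 mM Hepes-Na pH 7.6, 10 mM MgCl2, 0.01% Nonidet P-40, 0.01% BSA. Enzyme 15 nM, pre-exposed to compound 15 min; substrates then added and fluorescence change tracked over 30 min.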
# GoLoco inh red: blocks human Gai1 binding to RGS12 GoLoco peptide, red readout; P63096; Gai1:RGS12 GoLoco peptide FP, rhodamine, 10 min; Potency, µM (highest dose often 61.6 µM), without a hit: top-dose activity, negative = inhibition, usual class: inhibitors; 230,000 compounds, 0.44% hits; AID 880; active = well fitted inhibition curve with a large enough effect, not every such curve was filed as active; inactive = no such curve, though single readings can be large or run the other way; also: potency is read from the fitted curve at half-maximal effect; nearly all actives have a fitted effect of over 30% in size
# * marks the source's active call; other numbers are inactive results; ? = inconclusive; . = no result shown; ! = repeats disagree; [ ] = remark or other dose. Unless noted, calls follow the shape of the dose curve; as a rule, active = well fitted curve in the direction sought with a large enough effect; inconclusive = small, poorly fitted or top-dose-only effect, or another doubt; inactive = no such curve, though single readings can be large; an effect the other way counts as inactive or inconclusive. Unless noted, % is scaled to controls: 0 for no effect and ±100 for the full control effect.
SMILES,ALDH1A1 block,Coupling enz,KDM4E inh,NPSR antagonist,Sfp PPTase inh,GoLoco inh red
CCCn1cc2c3c(cccc31)C1CC(C)CN(C)C1C2 (stereo unspecified),.,0,?,1%,10%,-15%
CCCN(CCC)[C@@H]1CCc2c(OC)cccc2[C@@H]1C,-2%,0,10%,.,6%,10%
O=C1NC(=O)N(Cc2ccccc2)C(=O)/C1=C\N1CCCc2ccccc21,-2%,-7,1%,23%,?,-9%
C=CCc1cc(C=C2C(=O)N(C)C(=O)N(C)C2=O)cc(OCC)c1OCc1ccccc1,25µM*,1,-20%,-35%,32µM*,25%
O=[N+]([O-])c1ccc(N2CCCCCC2)c2nonc12,.,5,.,.,-5%,.
CCOC(=O)c1c(-n2c(C)cc(C=C3C(=O)NC(=O)NC3=O)c2C)sc2c1CCCC2,-2%,3,-7%,?,-28%,13%
C=CCN1C(=O)NC(=O)/C(=C/c2ccc(N(C)C)c(Br)c2)C1=O,13µM*,-6,-24%,-20%,50µM*,221%
CC(C)[C@H](NC(=O)[C@H](CC(=O)O)NC(=O)[C@H](Cc1ccccc1)NC(=O)[C@@H](C)NC(=O)[C@@H](N)Cc1ccc(O)cc1)C(=O)N[C@H](C(=O)NCC(N)=O)C(C)C,.,-3,.,.,-14%,.
CC1=NN(c2ccccc2)C(=O)/C1=C/c1c(O)[nH]c(=O)[nH]c1=O,?,0,-5%,-11%,4%,1%
C[n+]1c(-c2ccccc2)c2cc(N)ccc2c2ccc(N)cc21,.,-39*,.,.,-6%,.
CCCCC(=O)N/N=C/c1c(O)n(Cc2ccco2)c(=O)[nH]c1=O,1%,3,25µM*,28%,-24%,28%
CC(C)CCNC(=O)c1c(N)n(CC2CCCO2)c2nc3ccccc3nc12 (stereo unspecified),?,-42*,?,?,-3%,3%
C=CCC1C(=O)NC(=S)NC1=O,?,0,-12%,15%,50µM*,-5%
CCOC(=O)C1(CCc2ccccc2)CCN(C2CCSCC2)CC1,4%,-3,?,-11%,79µM*,14%
O=C(O[C@@H]1Cc2c(O)cc(O)cc2O[C@@H]1c1cc(O)c(O)c(O)c1)c1cc(O)c(O)c(O)c1,.,-6,8.9µM*,17%,11µM*,-4%
CCOCCOC(C)=O,?,.,.,.,.,28µM*
COc1ccc(NC(=O)c2cc([N+](=O)[O-])ccc2N2CCNCC2)cc1,8.9µM*,1,-11%,-23%,11%,22%
O=C(OC1Cc2c(O)cc(O)cc2OC1c1cc(O)c(O)c(O)c1)c1cc(O)c(O)c(O)c1 (stereo unspecified),?,-14,2.5µM*,.,18µM*,-4%
CN1C(=O)N(C)C(=O)C2(Cc3cc([N+](=O)[O-])ccc3N3CCN(C(=O)c4ccccc4)CC32)C1=O (stereo unspecified),.,0,.,.,8%,.
CCCCn1c(N)c(C(=O)NCCN2CCOCC2)c2nc3ccccc3nc21,?,-13,?,?,-5%,-1%
NC(CCl)=N[C@H]1CN2CCC1CC2,?,.,.,.,.,9%[14.2 µM]
CCCN1[C@H](C(=O)OC)C[C@@H]2CC[C@@H](O)C[C@@H]21,0%,-5,-19%,.,19%,17%
c1ccc(CCCN2CCN(CCOC(c3ccccc3)c3ccccc3)CC2)cc1,-16%,0,-10%,16µM*,-17%,-7%
C=C(C)[C@]12C[C@@H](C)[C@@]34OC(Cc5ccccc5)(O[C@@H]1[C@@H]3C=C(COC(=O)Cc1cc(I)c(O)c(OC)c1)C[C@]1(O)C(=O)C(C)=C[C@@H]41)O2,-1%,-6,.,.,34%,-4%
CCC(=NCc1cccnc1)c1c(O)n(-c2ccccc2)c(=O)[nH]c1=O,.,-3,-24%,8%,?,-11%
SMILES,ALDH1A1 block,Coupling enz,KDM4E inh,NPSR antagonist,Sfp PPTase inh,GoLoco inh red
NO,8%,.,1.4µM*,14%[46.1 µM],.,-15%
CN(C)c1ccc(-[n+]2c(-c3ccccc3)cc(-c3ccccc3)cc2-c2ccccc2)cc1,-14%,4,-6%,13µM*,-1%,9%
CN(C)[C@@H]1C(=O)C(C(N)=O)=C(O)[C@]2(O)C(=O)C3=C(O)c4c(O)cccc4[C@@](C)(O)[C@H]3[C@H](O)[C@@H]12,?,-7,11µM*,.,-2%,5.6µM*
CC(C)(C)OC(=O)C(Br)CCBr (stereo unspecified),.,0,.,.,-10%,.
O=C(c1ccc2c(c1)OCO2)N1CCC2(CC1)OCCO2,5%,4,2%,11%[46.1 µM],13%,4%
Cc1ccc(N2C(=O)NC(=O)/C(=C\c3cn(CC(=O)O)c4ccccc34)C2=O)cc1,.,-3,.,.,-25%,.
O=P(O)(OP(=O)(O)c1ccccc1)c1ccccc1 (tested in a mixture with another compound),0%[13.5 µM],.,.,.,.,-2%[14.2 µM]
C/C=C(\C)C(=O)OC1C(C)=C2C(C1OC(=O)CCCCC)C(C)(OC(C)=O)CC(OC(=O)CCC)C1(O)C2OC(=O)C1(C)O (stereo unspecified),.,-7,-12%,4µM*,28%,4%
